Outcome and AC50 data for 40 molecules are collected here from PubChem BioAssay (EPA / NIEHS).

Calls of active or inactive are those of the source. How the source made its calls: active means hit-call score of the fitted dose curve at least 0.9, where 1 is the maximum; inactive means score below 0.9.

Sequence of Broad substrate specificity ATP-binding cassette transporter ABCG2 (Homo sapiens) (Q9UNQ0 whole entry, looked up): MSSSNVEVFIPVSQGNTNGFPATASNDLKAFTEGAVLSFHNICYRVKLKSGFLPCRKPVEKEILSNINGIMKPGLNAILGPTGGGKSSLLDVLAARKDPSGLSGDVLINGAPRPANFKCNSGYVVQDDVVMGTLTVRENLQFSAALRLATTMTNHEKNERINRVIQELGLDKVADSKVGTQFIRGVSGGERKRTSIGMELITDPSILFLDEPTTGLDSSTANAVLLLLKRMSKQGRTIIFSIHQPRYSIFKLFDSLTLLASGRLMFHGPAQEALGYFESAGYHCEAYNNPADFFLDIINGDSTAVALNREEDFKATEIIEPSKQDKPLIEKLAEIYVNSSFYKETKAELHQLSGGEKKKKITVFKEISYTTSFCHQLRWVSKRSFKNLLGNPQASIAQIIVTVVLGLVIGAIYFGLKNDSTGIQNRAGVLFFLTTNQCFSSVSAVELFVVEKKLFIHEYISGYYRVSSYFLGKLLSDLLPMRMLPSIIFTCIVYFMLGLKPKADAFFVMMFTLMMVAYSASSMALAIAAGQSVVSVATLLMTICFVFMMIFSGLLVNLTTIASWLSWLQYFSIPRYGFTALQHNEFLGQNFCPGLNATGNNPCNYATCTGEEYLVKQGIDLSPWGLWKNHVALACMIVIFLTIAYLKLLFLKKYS

Read-out in the assay: Broad substrate specificity ATP-binding cassette transporter ABCG2 (Homo sapiens) (UniProt Q9UNQ0)
Briefly: LTEA_HepaRG_ABCG2: Life Technologies and Expression Analysis (LTEA) Assay for ABC Transporter (ABCG2) using HepaRG (AID 2283465). Conditions: mRNA level, 48 h; actives raise or lower the signal. The method, then: LTEA_HepaRG is a cell based, multiplexed-readout assay that uses HepaRG, a human liver cell line, with measurements taken at 48 hours after chemical dosing on a 96-well plate.LTEA_HepaRG_ABCG2 is one of 102 assay component(s) measured in the LTEA HepaRG cell culture assay. It is a marker of Steatosis/NR mediated transport.Data from the assay component LTEA_HepaRG_ABCG2 was analyzed into 1 endpoint. This assay endpoint, LTEA_HepaRG_ABCG2, was analyzed with bidirectional fitting relative to DMSO as the negative control and baseline of activity. Using a type of inducible reporter, measures of mRNA induction for gain or loss-of-signal activity can be used to understand regulation of transcription factor activity. To generalize the intended target to other relatable targets, this assay endpoint is annotated to the transporter intended target family, where the subfamily is ABC transporter.
A total of 1060 chemcials from the ToxCast library were tested in eight-point concentration-response experiments. Cell culture and cytotoxicity assays were conducted at Thermo Fisher Scientific's Custom Services facility (Madison, WI). A single lot of human HepaRG cells (Thermo Fisher Scientific, Frederick, MD) was used for the cell culture experiments. 96-well format collagen type I coated plates of human HepaRG cells were prepared using established methods. Briefly, cryopreserved HepaRG cells were thawed, plated at a density of approximately 100,000 cells/well in HepaRG Thaw, Plate, and General Purpose media (HPRG770, Thermo Fisher Scientific), and incubated for 48 hours. 0.5% DMSO was selected as vehicle control to balance the requisite need of DMSO in HepaRG cultures to maintain differentiation (for example, baseline metabolism, proportions of hepatocytes vs. cholangiocytes), while enabling further hepatic receptor pathway activation (for example, PXR and CAR) in response to chemical exposure. 48 hours after plating, the culture medium was replaced with HepaRG Serum-Free Incudtion Media. Cells were exposed to each test chemical in duplicate and maintained in CO2 incubators for another 48 hours. Chemical plates were thawed to room temperature and 200x concentrations of treatment groups were prepared. 8-point conentration-reponse curves were made with the highest exposure at 100 uM, followed by half-log dilutions, all in 0.5% DMSO. Each test plate contained variouse controls, induction positive controls (1mM phenobarbital), cytotoxicity positive controls ([…] aflatoxin B1), vehicle controls (0.5% DMSO), and total lysis controls (0.5% DMSO). Cell morphology images were taken using an Essen IncuCyte FLR automated microscope, with six 96-well plates imaged in about 24 minutes. Images were captured and exported and JPEG files. Spent culture media was transfered to black-well plates for the LDH assay, and remaining media was sorted at -80 C for later use. Cells were treated with RLT buffer and frozen until shipped for gene expression analysis. Total RNA was isolated from the cell suspension in 75 uL of Buffer RLT (Qiagen, Germantown, MD 20874) by Quintiles/Expression Analysis (Durham, NC) using a custom isolation procedure. Total RNA from each plate well was transferred to a preamplification plate. Fluidigm's 96.96 Dynamic ArrayTM (Fluidigm, Amsterdam, the Netherlands) technology was used for gene expression analyses by quantitative reverse transcription polymerase chain reaction (qRT-PCR, performed by Quintiles/Expression Analysis, Durham, NC)89. Standard TaqManTM Assays (Applied Biosystems/ThermoFisher Scientific, Foster City, CA) were used to assess the expression of 93 genes selected based on their selectivity and sensitivity to important hepatic receptors known to be modulated by environmental chemicals; importance in human hepatocyte functionality; and hepatotoxicity. […]
Turning to `OC[C@H]1O[C@@H]2O[C@H]3[C@H](O)[C@@H](O)[C@@H](O[C@H]4[C@H](O)[C@@H](O)[C@@H](O[C@H]5[C@H](O)[C@@H](O)[C@@H](O[C@H]6[C@H](O)[C@@H](O)[C@@H](O[C@H]7[C@H](O)[C@@H](O)[C@@H](O[C@H]1[C@H](O)[C@H]2O)O[C@@H]7CO)O[C@@H]6CO)O[C@@H]5CO)O[C@@H]4CO)O[C@@H]3CO`, the molecule was classed as inactive.

Regarding `NC(N)=O`, the call was inactive.

Turning to `O=C(O)c1cccc(C[C@@H]2COc3ccc(OCc4nc5cc(F)ccc5s4)cc3[C@@H]2O)c1`, the outcome was inactive.

Take `C=CN1CCCC1=O`: the molecule was classed as inactive.

For `COc1cc2c(c(OC)c1OC)-c1ccc(OC)c(=O)cc1[C@@H](NC(C)=O)CC2`, the molecule was called inactive.

As for `CCCCN1C(=O)[C@@H]([C@H](O)C2CCCCC2)NC(=O)C12CCN(Cc1ccc(Oc3ccc(C(=O)O)cc3)cc1)CC2`, the AC50 was 1.54 µM (active).

For `NNC(=O)c1ccncc1`, the outcome was inactive.

`CCCCOC(=O)c1ccccc1`: the outcome was inactive.

As to `CCCCCCCCCC`, the outcome was inactive.

`C[C@]12C=CC(=O)C=C1CC[C@H]1[C@@H]3C[C@@H](O)[C@](O)(C(=O)CO)[C@@]3(C)C[C@H](O)[C@@]12F`: the molecule was classed as inactive.

As to `O=C1CN(N=Cc2ccc([N+](=O)[O-])o2)C(=O)N1`, the AC50 was 50 µM (active).

On to `O=C(NO)C1(NS(=O)(=O)c2ccc(Oc3ccc(F)cc3)cc2)CCOCC1`, for which the molecule was classed as inactive.

As for `Cc1nc(-c2ccccn2)ncc1C(=O)Nn1cc(C)c2cc(F)ccc21`, the molecule was called inactive.

In the case of `OCC(CO)(CO)CO`, the molecule was classed as inactive.

Take `CCCOc1ccc(S(=O)(=O)N2CCN(CC)CC2)cc1-c1nc2c(CC)n(Cc3ccccn3)nc2c(=O)[nH]1`: the molecule was called inactive.

In the case of `CCc1cccc(CC)c1N`, the call was inactive.

Turning to `OC(Cn1cncn1)(Cn1cncn1)c1ccc(F)cc1F`, the molecule was called inactive.

For the molecule `Cn1cc[nH]c1=S`, the molecule was called inactive.

`CCN(CC)C(=S)SSC(=S)N(CC)CC`: the outcome was inactive.

With `NC(=O)N(O)[C@@H]1COc2cc(OCc3ccccc3)ccc21`, the call was inactive.

`O=S(=O)(O)c1ccc(N=Nc2c(O)ccc3cc(S(=O)(=O)O)ccc23)cc1`: the result was inactive.

Take `CCOC(N)=O`: the result was inactive.

Turning to `CC(C)CCCCCCOC(=O)C1CCCCC1C(=O)OCCCCCCC(C)C` (stereo not given), the call was inactive.

Consider `CC1(C)C(=O)N(Cl)C(=O)N1Cl`, for which the outcome was inactive.

Take `CCCCCCCC/C=C\CCCCCCCC(=O)OC[C@@H](O)[C@H]1OC[C@H](O)[C@H]1O`: the molecule was called inactive.

Consider `CC(C)C(=O)Nc1ccc([N+](=O)[O-])c(C(F)(F)F)c1`, for which the molecule was classed as inactive.

As to `c1ccc2ncccc2c1`, the outcome was inactive.

Consider `COS(C)(=O)=O`, for which the outcome was inactive.

As to `O=C(O)[C@H](O)[C@@H](O)C(=O)O`, the molecule was called inactive.

For the molecule `CCn1nc(C)c2c1C(=O)NCC(c1ccc(O)cc1)=N2`, the molecule was called inactive.

As to `NC(=O)N1c2ccccc2C=Cc2ccccc21`, the molecule was called inactive.

As for `CCCCCCCC1CCC(=O)O1` (stereo not given), the molecule was called inactive.

For `OC(CCl)CCl`, the call was inactive.

Consider `CC(C)c1nnc2ccc(-c3ocnc3-c3cc(F)ccc3F)cn12`, for which the AC50 was 0.384 µM (active).

For the molecule `Cc1nccn1-c1ccc(Sc2cccc(C3(C(N)=O)CCOCC3)c2)cc1`, the AC50 is 31.2 µM (active).

Consider `OCCNCCO`, for which the molecule was called inactive.

For `Nc1ccn([C@@H]2O[C@H](CO)[C@@H](O)[C@@H]2O)c(=O)n1`, the result was inactive.

As for `O=c1[nH]cnc2c1ncn2[C@H]1CC[C@@H](CO)O1`, the molecule was classed as inactive.

`NC(=O)NN=Cc1ccc([N+](=O)[O-])o1`: the molecule was classed as inactive.

As for `CCc1ccc(O)c(C(C)(C)C)c1`, the molecule was classed as inactive.

The term AC50 denotes the concentration at which the activity in the assay is half-maximal.
